Rab9 promoter act – activators of Rab9 promoter | Potency, µM (highest dose often 9.22 µM), without a hit: top-dose activation, negative = inhibition, actives largely listed as activators | Huh7 Rab9 promoter-luciferase reporter, luminescence, 24 h | 320,000 compounds, 2.8% hits | AID 485297; note: % of control where 0% means no effect; nearly all actives have a fitted effect of over 60% in size
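Steps: seed 1500 Huh7 Rab9-luc cells per well, rest 2 h at 37 °C; add compound in DMSO; incubate 24 h; add luciferase reagent, 10 min ambient; read luminescence.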
FLuc counter – firefly luciferase modulation, counter-screen for miR-21 project. Potency, µM (top dose mostly 57.5 µM), without a hit: top-dose activity change, negative = inhibition, usual class: inhibitors. purified FLuc, Km substrates, luminescence inhibition. 360,000 compounds, 6.9% hits. P08659;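 note: plate controls were vehicle for no effect and reference inhibitor for full effect; nearly all actives have a fitted effect of over 55% in size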
Target sequence (P08659 whole entry, looked up): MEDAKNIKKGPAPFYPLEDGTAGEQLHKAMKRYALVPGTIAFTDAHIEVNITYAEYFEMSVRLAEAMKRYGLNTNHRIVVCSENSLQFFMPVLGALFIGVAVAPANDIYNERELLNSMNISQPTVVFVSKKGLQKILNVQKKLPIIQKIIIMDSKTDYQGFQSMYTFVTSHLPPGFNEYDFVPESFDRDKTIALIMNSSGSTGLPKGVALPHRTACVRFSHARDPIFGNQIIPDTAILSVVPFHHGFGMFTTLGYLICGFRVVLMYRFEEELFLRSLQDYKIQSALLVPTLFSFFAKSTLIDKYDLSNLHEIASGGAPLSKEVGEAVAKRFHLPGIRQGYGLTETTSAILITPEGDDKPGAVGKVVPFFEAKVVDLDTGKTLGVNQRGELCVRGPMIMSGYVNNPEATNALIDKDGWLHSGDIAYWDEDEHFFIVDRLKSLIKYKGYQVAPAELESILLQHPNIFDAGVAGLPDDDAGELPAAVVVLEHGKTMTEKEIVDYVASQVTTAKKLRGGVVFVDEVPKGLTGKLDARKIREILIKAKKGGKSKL
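Biochemical qHTS of compounds, final roughly 60 µM downward over six points, against 10 nM purified firefly luciferase using Km concentrations of substrates (10 uM D-luciferin, 10 uM ATP) in Tris acetate pH 7.5 buffer; luminescence output.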
ELG1 genotox – induces genotoxicity in HEK293T cells with luciferase-tagged ELG1 | HEK293T ELG1-luciferase reporter, luminescence, 16 h | Potency, µM (highest dose often 46 µM), without a hit: at the highest dose activity change, positive = activation, usual class: activators | 330,000 compounds, 1.3% hits | AID 504466; note: % of control where 0% means no effect; nearly all actives have a fitted effect of over 60% in size
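HEK293T cells expressing luciferase-tagged ELG1 were exposed to compound or DMSO vehicle for 16 hr at 37 °C and 5% CO2. Luciferase activity was then measured with ONE-Glo after 30 min at room temperature.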
NPC1 prom act – activators of NPC1 promoter; Huh7 NPC1 promoter luciferase reporter, 24 h; Potency, µM (titrated, usually from 9.22 µM), without a hit: top-dose activation, actives largely listed as activators; 320,000 compounds, 2.4% hits; note: % of control where 0% means no effect; nearly all actives have a fitted effect of over 60% in size
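Stable NPC1-promoter luciferase Huh7 line; cpd (DMSO) 24 h, 37 °C, 5% CO2; Amplite luciferase reagent 10 min RT; luminescence readout. qHTS format.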
SMN2 splice enh – increases expression of the SMN2 splice variant; 210,000 compounds, 2.8% hits; HEK293 SMN2-luciferase splicing reporter, luminescence, 30-36 h; Potency, µM (doses to about 46.1 µM), for the others: at the highest dose activity change, positive = activation, most hits filed as activators; note: % of control where 0% means no effect; nearly all actives have a fitted effect of over 55% in size
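HEK293 cells carry an SMN2 minigene-luciferase reporter in which exon 7 inclusion puts luciferase in frame. Cells were seeded at 2000 cells/well, attached for 10-12 hours, then exposed to compounds for 30-36 hours at 37C before ONE-Glo luminescence.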
KinaseGlo FLuc – counter-screen: inhibitors of Kinase-Glo firefly luciferase. AID 1379. Q27757. Kinase-Glo luciferase, ATP luminescence, 8 min. Potency, µM (highest dose often 38.3 µM), for inactives: at the top dose activity change, negative = inhibition, most hits filed as inhibitors. 200,000 compounds, 0.28% hits; note: % is set by controls: 0 for no effect and ±100 for the full control effect; nearly all actives have a fitted effect of over 60% in size
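Compound is pinned into ATP-containing buffer (10 uM ATP, imidazole pH 7.2, 7 mM MgCl2). Kinase-Glo luciferase reagent is then added. Light output is recorded following an 8-min room-temperature incubation.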
* marks the source's active call; other numbers are inactive results; ? = inconclusive; nt = no result shown; [ ] = remark or other dose. Rows were chosen to be rich in hits. Some 7.4% of all compounds tested hit in one or more screens of this group. Calls come from the whole dose curve; as a rule, active = well fitted curve in the direction sought with a large enough effect; inconclusive = small, poorly fitted or top-dose-only effect, or another doubt; inactive = no such curve, though single readings can be large; an effect the other way counts as inactive or inconclusive. Potency is the fitted concentration of half-maximal effect.

SMILES	Rab9 promoter act	FLuc counter	ELG1 genotox	NPC1 prom act	SMN2 splice enh	KinaseGlo FLuc
Cc1ccc2nc(-c3ccc(NC(=S)NC(=O)C(C)C)cc3)sc2c1	1.78µM*	3.79µM*	9.2µM*	0.398µM*	nt	13.2%
COc1cc2c(cc1OC)C(c1ccccc1)N(C(=O)C(C)(C)C)CC2 (stereo not drawn)	5.7%	1.0%	-1.8%	-0.1%	nt	nt
COCCN1Cc2c(sc(C)c2C)N(C(=O)c2ccccc2)C1	14.9%	19µM*	4.7%	?	14.7%	-4.5%
O=C(N/N=C/c1cc([N+](=O)[O-])ccc1O)c1cccc2ccccc12	6.0%	-10.2%	9.4%	-13.9%	nt	nt
COc1ccc(CS(=O)(=O)c2nc(C)cc(C)c2S(C)(=O)=O)cc1	-11.1%	4.8%	-8.5%	1.8%	1.3%	-0.9%
O=S(=O)(Nc1ccc(S(=O)(=O)N2CCCC2)cc1)c1ccc(F)cc1F	nt	nt	-0.8%	nt	nt	nt
Cc1ccc(OCCC(=O)NNC(=O)c2ccccc2F)cc1	-10.4%	nt	-1.3%	-1.3%	nt	nt
O=C(/C=C/c1ccccc1Cl)c1cccnc1	1.1%	16.9µM*	14.0%	-4.3%	-17.5%	11.6%
CC(C)(C)NC(=S)N1CCC(C(=O)c2ccc(Cl)cc2)CC1	2.2%	0.2%	-0.6%	2.3%	nt	nt
COc1ccc(S(=O)(=O)c2c(Nc3c(C)cccc3C)sc(C(=O)c3ccc4c(c3)OCO4)c2N)cc1	nt	-2.3%	nt	nt	nt	nt
CC(/C=C/c1ccccc1)=N/NC(=O)Cn1nnc(N)n1	-0.3%	0.1%	0.1%	0.3%	nt	nt
CCCc1[nH]n(-c2nc3ccccc3s2)c(=O)c1C=NCCCOC	4.6%	-16.4%	6.9%	12.6%	nt	nt
Cc1ccc(-c2cc(C(=O)N/N=C/c3c[nH]c4ccccc34)n[nH]2)o1	-0.4%	10.7µM*	-7.2%	9.2%	5.2%	1.0%
COc1ccc(-c2coc3cc(O)ccc3c2=O)cc1	nt	nt	nt	nt	11.2µM*	-7.3%
CCCNC(=O)N1CCN(S(=O)(=O)c2ccc3c(ccn3C)c2)CC1	nt	-4.8%	nt	nt	nt	nt
COc1cc(C(=O)Nc2ccc3c(c2)ncn3C)cc(OC)c1OC	-24.7%	?	?	-27.3%	nt	nt
CC1CCN(C(=O)CCCOc2cc(=O)n(C)c3ccccc23)CC1	-5.5%	-1.9%	18.4µM*	-2.8%	?	-0.7%
CCC(=O)N1c2ccccc2CC1C(=O)NCc1cccc(OC)c1OC (stereo not drawn)	nt	-1.7%	nt	nt	nt	nt
Cc1cc(Cl)ccc1OCc1nnc(-c2ccccc2C)o1	3.98µM*	?	?	?	nt	nt
Cc1cccc(NC(=O)N2CCCc3ccccc32)c1C	3.4%	-1.0%	6.1%	0.5%	nt	nt
Fc1ccc(C[n+]2csc3ccccc32)cc1	1.5%	7.57µM*	4.4%	-4.4%	2.2%	-3.0%
COc1cccc(CNC(=O)C(C)n2ncn3cccc3c2=O)c1OC (stereo not drawn)	nt	6.01µM*	nt	nt	nt	nt
COc1ccc(C(=O)Nc2nc3c(s2)CCc2cc(OC)ccc2-3)cc1	nt	7.57µM*	nt	nt	-38.2%	nt
Cc1cc(Nc2ccccc2)nn1C(=O)c1ccc(Cl)cc1	12.6%	9.53µM*	?	-3.8%	-14.1%	2.3%
CC1CCN(c2cc3c(cc2F)c(=O)c(S(=O)(=O)c2ccc(Cl)cc2)cn3C)CC1	nt	-5.5%	nt	nt	nt	nt
SMILES	Rab9 promoter act	FLuc counter	ELG1 genotox	NPC1 prom act	SMN2 splice enh	KinaseGlo FLuc
Cc1nc2c(Br)cc(Br)cc2cc1O	9.0%	-10.0%	-6.5%	-0.5%	11.2%	19.6%
Cc1ccc2scc(N3CCCCC3)c(=O)c2c1	nt	0.849µM*	nt	nt	nt	nt
CCOc1cccc2cc(C(N)=O)c(=N)oc12	-7.9%	-0.8%	-3.1%	0.6%	nt	nt
CCc1ccc([C@@H]2CC=C(C(=O)O)[C@H](c3ccc(F)cc3)N2S(=O)(=O)c2ccc(C)cc2)cc1	-7.6%	-0.9%	0.1%	-2.2%	nt	nt
CCN(CC)C(=O)c1cccc(-c2ccc(OC)cc2)c1	10.9%	?	?	9.3%	6.3%	0.5%
O=C(NC1CCCCCCC1)c1ccc(F)cc1	1.41µM*	12µM*	10.3µM*	1.41µM*	nt	nt
Cn1cc(-c2cc3n(n2)CCC(=O)N3CCCC(=O)NCc2ccc(F)cc2)c2ccccc21	nt	0.1%	nt	nt	nt	nt
COc1cc(C(=O)Nc2ccc(C)cn2)ccc1OCC(=O)N1CCOCC1	2.1%	16.9µM*	6.8%	1.7%	nt	nt
Cc1ccc(S(=O)(=O)N(C)CC(=O)NNC(=O)Cc2cccc(F)c2)cc1	2.6%	5.2%	-1.2%	0.7%	nt	nt
CC(NC(=O)Nc1ccc2c(c1)OCO2)C1CCCO1 (stereo not drawn)	?	16.9µM*	12.9%	?	?	1.0%
CS(=O)(=O)N1CCN(c2ccc(NC(=O)c3ccc(Br)o3)cc2)CC1	3.16µM*	-15.4%	1.46µM*	2.82µM*	7.08µM*	0.1%
O=C(/C=C/c1ccc(Cl)cc1Cl)Nc1ccc(CN2CCOCC2)cc1	-21.7%	7.57µM*	8.6%	-7.7%	-76.6%	-0.3%
Cn1nnnc1SCCCNCc1ccc(-c2ccc(F)c(Cl)c2)o1	nt	5.4%	nt	nt	nt	nt
O=C(Nc1nc2c(F)cc(F)cc2s1)c1ccccn1	0.1µM*	0.675µM*	9.2µM*	0.112µM*	2.82µM*	?
O=C(Nc1nnc(SCc2ccc(F)cc2)s1)c1ccc2ncsc2c1	?	?	?	?	12.6µM*	1.5%
O=C(Nc1ccc(F)c(F)c1)NC1CCCCC1	?	15.1µM*	9.0%	?	4.47µM*	0.1%
COc1cc(/C=C/C(=O)c2ccc(C)cc2)ccc1OCC#N	-3.6%	16.9µM*	-12.7%	-3.7%	-111.6%	1.8%
Cc1ccc(C)c(Cn2nnc3c(=O)[nH]c(C4CCN(C(=O)c5ccco5)CC4)nc32)c1	-5.6%	-0.4%	13.7%	-0.2%	nt	nt
Clc1ccc(/C=N/Nc2nc(Cl)nc3ccccc23)cc1	14.7%	13.5µM*	?	2.8%	28.8%	-9.8%
Cc1ccc(C(=O)NC(Cc2c[nH]c3ccccc23)C(=O)O)cc1 (stereo not drawn)	1.3%	?	-0.1%	2.6%	1.8%	-3.0%

Bioassay records deposited in PubChem BioAssay by National Center for Advancing Translational Sciences (NCATS).
